{"source": "PubChem BioAssay (NCATS)", "note": "Results filed as inconclusive are left out. Calls of active or inactive are those of the source. Calls come from the whole dose curve; as a rule, active = well fitted cell-killing curve with a large enough effect; inconclusive = small, poorly fitted or top-dose-only effect, or effect the other way; inactive = no such curve, though single readings can be large or run the other way. Potency is the fitted concentration of half-maximal effect.", "data": [{"test": "Quantitative High-Throughput drug screen in 47 multiple myeloma cell lines against the NCATS MIPE library collection: KMS20_JCRB cell viability assay (AID 1918973); note: nearly all actives have a fitted effect of over 45% in size", "conditions": "CellTiter-Glo ATP, 48 h; series mostly up to 45.8 µM", "method_in_brief": "(§1)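 Inhibition of cell viability is measured here. Each line was plated at 500 cells per well, treated with MIPE 4.0 drugs, kept 48 hours at 37C, then assayed for ATP content by CellTiter-Glo luminescence.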", "values": [{"smiles": "Cc1ccc(NC(=O)C2(c3ccc4c(c3)OC(F)(F)O4)CC2)nc1-c1cccc(C(=O)O)c1", "Potency": "83.3 nM (active)"}, {"smiles": "Cc1ccc(-c2ncn(-c3ccc(Nc4nccc(-c5cccc(N6CCOCC6)c5)n4)cc3)n2)cn1", "Potency": "83.3 nM (active)"}, {"smiles": "CCCCOc1c(C(=O)c2c(F)cc(C)cc2F)cnc2n[nH]cc12", "Potency": "4180 nM (active)"}, {"smiles": "CC(=O)c1c(C)c2cnc(Nc3ccc(N4CCNCC4)cn3)nc2n(C2CCCC2)c1=O", "Potency": "7430 nM (active)"}, {"smiles": "CNC(=O)c1ccc(N2C(=S)N(c3cnc(C#N)c(C(F)(F)F)c3)C(=O)C23CCC3)cc1F", "Potency": "2350 nM (active)"}, {"smiles": "O=c1[nH]nc(Sc2ncc([N+](=O)[O-])s2)n1-c1ccc2c(c1)OCCO2", "Potency": "2090 nM (active)"}, {"smiles": "CN(C)CC=CC(=O)Nc1cc2c(Nc3ccc(F)c(Cl)c3)ncnc2cc1O[C@H]1CCOC1", "Potency": "2090 nM (active)"}, {"smiles": "Cn1c2ccccc2c2c3c(c4c5ccccc5n(CCC#N)c4c21)CNC3=O", "Potency": "1480 nM (active)"}, {"smiles": "CC(NCc1ccc2c(c1)nc(NC(=O)c1ccc(-c3cn[nH]c3)s1)n2CC(C)(C)O)C(C)(C)C", "note": "(stereo not drawn)", "Potency": "235 nM (active)"}, {"smiles": "C#Cc1cccc(Nc2ncnc3cc(OC)c(OCCCCCCC(=O)NO)cc23)c1", "Potency": "83.3 nM (active)"}, {"smiles": "CC1(O)CC(c2nc(-c3ccc4ccc(-c5ccccc5)nc4c3)c3c(N)nccn23)C1", "note": "(stereo not drawn)", "Potency": "1180 nM (active)"}, {"smiles": "CC(C)(C)c1cnc(CSc2cnc(NC(=O)C3CCNCC3)s2)o1", "Potency": "74.3 nM (active)"}, {"smiles": "CCS(=O)(=O)c1cccc(-c2cc(C(=O)NC3CCN(C)CC3)c(C)c3[nH]c4ncc(C)cc4c23)c1", "Potency": "1320 nM (active)"}, {"smiles": "Cc1ccc(C(=O)Nc2cccc(C(F)(F)F)c2)cc1-c1ccc2nc(NCCN3CCOCC3)ncc2c1", "Potency": "1660 nM (active)"}, {"smiles": "CNC(=O)c1ccccc1Nc1nc(Nc2ccc(N3CCOCC3)cc2OC)ncc1Cl", "Potency": "2350 nM (active)"}, {"smiles": "OCCCNc1cc(-c2ccnc(Nc3cccc(Cl)c3)n2)ccn1", "Potency": "41.8 nM (active)"}, {"smiles": "CC(C)c1ccccc1Cc1cc(C(=O)Nc2ccc(S(=O)(=O)c3ccccc3C(C)(C)C)cc2)c(O)c(O)c1O", "Potency": "9350 nM (active)"}, {"smiles": "Cn1cc(-c2[nH]c3cc(NC(=O)[C@H](N)C4CCCCC4)cc4c3c2C=NNC4=O)cn1", "Potency": "935 nM (active)"}, {"smiles": "N#CCNC(=O)c1ccc(-c2ccnc(Nc3ccc(N4CCOCC4)cc3)n2)cc1", "Potency": "13200 nM (active)"}, {"smiles": "CN1CC[C@@H](c2c(O)cc(O)c3c(=O)cc(-c4ccccc4Cl)oc23)[C@@H](O)C1", "Potency": "83.3 nM (active)"}, {"smiles": "NC(=O)Nc1cc(-c2cccc(F)c2)sc1C(=O)N[C@H]1CCCNC1", "Potency": "662 nM (active)"}, {"smiles": "CN(C)Cc1c(C(=O)NCCOc2ccc(C(=O)NO)cc2)oc2ccccc12", "Potency": "372 nM (active)"}, {"smiles": "Cc1[nH]nc2ccc(-c3cncc(OC[C@@H](N)Cc4ccccc4)c3)cc12", "Potency": "1180 nM (active)"}, {"smiles": "COC(=O)[C@]12CCC(C)(C)C[C@@H]1[C@@H]1C(=O)C=C3[C@@]4(C)C=C(C#N)C(=O)C(C)(C)[C@@H]4CC[C@@]3(C)[C@]1(C)CC2", "Potency": "296 nM (active)"}, {"smiles": "CC(C)C[C@H](NC(=O)CNC(=O)c1cc(Cl)ccc1Cl)B(O)O", "Potency": "132 nM (active)"}, {"smiles": "O=C(CCCCCCNC(=O)c1cnc(N(c2ccccc2)c2ccccc2)nc1)NO", "Potency": "8330 nM (active)"}, {"smiles": "CC=C1NC(=O)[C@H]2CSSCCC=C[C@H](CC(=O)N[C@H](C(C)C)C(=O)N2)OC(=O)[C@H](C(C)C)NC1=O", "Potency": "20.9 nM (active)"}, {"smiles": "CC1=C(CO)C(=O)O[C@@H]([C@@H](C)[C@H]2CC[C@H]3[C@@H]4C[C@H]5O[C@]56[C@@H](O)C=CC(=O)[C@]6(C)[C@@H]4CC[C@]23C)C1", "Potency": "148 nM (active)"}, {"smiles": "CC(=O)Nc1nc(C)c(-c2ccc(Cl)c(S(=O)(=O)NCCO)c2)s1", "Potency": "1180 nM (active)"}, {"smiles": "O=C(Nc1cc(C(F)(F)F)cc(C(F)(F)F)c1)c1cc(Cl)ccc1O", "Potency": "1320 nM (active)"}, {"smiles": "O=C(Nc1cn[nH]c1-c1nc2ccc(CN3CCOCC3)cc2[nH]1)NC1CC1", "Potency": "2960 nM (active)"}, {"smiles": "CNc1nccc(-c2cccnc2Oc2cc(C(=O)Nc3cccc(C(F)(F)F)c3)ccc2C)n1", "Potency": "9350 nM (active)"}]}, {"test": "Quantitative High-Throughput drug screen in 47 multiple myeloma cell lines against the NCATS MIPE library collection: KMS21BM_JCRB cell viability assay (AID 1918974)", "conditions": "ATP luminescence, 48 h; viability: at 45.8 µM (top of the series) unless noted", "method_in_brief": "as §1", "values": [{"smiles": "Cc1ccc(NC(=O)C2(c3ccc4c(c3)OC(F)(F)O4)CC2)nc1-c1cccc(C(=O)O)c1", "Potency": "46.9 nM (active)"}, {"smiles": "Cc1ccc(-c2ncn(-c3ccc(Nc4nccc(-c5cccc(N6CCOCC6)c5)n4)cc3)n2)cn1", "Potency": "29.6 nM (active)"}, {"smiles": "CC(=O)c1c(C)c2cnc(Nc3ccc(N4CCNCC4)cn3)nc2n(C2CCCC2)c1=O", "Potency": "14800 nM (active)"}, {"smiles": "CN(C)CC=CC(=O)Nc1cc2c(Nc3ccc(F)c(Cl)c3)ncnc2cc1O[C@H]1CCOC1", "Potency": "166 nM (active)"}, {"smiles": "CC(C)(C)c1cnc(CSc2cnc(NC(=O)C3CCNCC3)s2)o1", "Potency": "66.2 nM (active)"}, {"smiles": "Cc1ccc(C(=O)Nc2cccc(C(F)(F)F)c2)cc1-c1ccc2nc(NCCN3CCOCC3)ncc2c1", "Potency": "1660 nM (active)"}, {"smiles": "CNC(=O)c1ccccc1Nc1nc(Nc2ccc(N3CCOCC3)cc2OC)ncc1Cl", "Potency": "209 nM (active)"}, {"smiles": "OCCCNc1cc(-c2ccnc(Nc3cccc(Cl)c3)n2)ccn1", "Potency": "37.2 nM (active)"}, {"smiles": "Cn1cc(-c2[nH]c3cc(NC(=O)[C@H](N)C4CCCCC4)cc4c3c2C=NNC4=O)cn1", "Potency": "166 nM (active)"}, {"smiles": "CN1CC[C@@H](c2c(O)cc(O)c3c(=O)cc(-c4ccccc4Cl)oc23)[C@@H](O)C1", "Potency": "29.6 nM (active)"}, {"smiles": "NC(=O)Nc1cc(-c2cccc(F)c2)sc1C(=O)N[C@H]1CCCNC1", "Potency": "235 nM (active)"}, {"smiles": "CN(C)Cc1c(C(=O)NCCOc2ccc(C(=O)NO)cc2)oc2ccccc12", "Potency": "46.9 nM (active)"}, {"smiles": "Cc1[nH]nc2ccc(-c3cncc(OC[C@@H](N)Cc4ccccc4)c3)cc12", "Potency": "935 nM (active)"}, {"smiles": "COC(=O)[C@]12CCC(C)(C)C[C@@H]1[C@@H]1C(=O)C=C3[C@@]4(C)C=C(C#N)C(=O)C(C)(C)[C@@H]4CC[C@@]3(C)[C@]1(C)CC2", "Potency": "74.3 nM (active)"}, {"smiles": "CC(=O)Nc1nc(C)c(-c2ccc(Cl)c(S(=O)(=O)NCCO)c2)s1", "Potency": "1660 nM (active)"}, {"smiles": "O=C(Nc1cc(C(F)(F)F)cc(C(F)(F)F)c1)c1cc(Cl)ccc1O", "Potency": "526 nM (active)"}]}]}
